Test results published in PubChem BioAssay AID493012 (Sanford-Burnham Center for Chemical Genomics, 2011).
About 930 (0.28%) of roughly 330,000 compounds were called active.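 The calls were made as follows: active = inhibition of at least 40% at 20 µM, with no more than 30% in the related APOBEC3A deaminase screen; inactive = the rest.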 This excerpt belongs to a sample that is enriched for actives.

target: DNA dC->dU-editing enzyme APOBEC-3G (Homo sapiens) (UniProt Q9HC16); assay: APOBEC3G DNA deaminase inhibitors, primary screen, biochemical, fluorescence, single-stranded DNA substrate, uHTS (AID 493012); details: recombinant A3G, ssDNA deamination FAM/TAMRA fluorescence; at 20 µM; active compounds read high;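 also: plate controls were DMSO wells with A3G for no effect and wells lacking A3G enzyme for full effect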
Sequence (Q9HC16 whole entry, looked up): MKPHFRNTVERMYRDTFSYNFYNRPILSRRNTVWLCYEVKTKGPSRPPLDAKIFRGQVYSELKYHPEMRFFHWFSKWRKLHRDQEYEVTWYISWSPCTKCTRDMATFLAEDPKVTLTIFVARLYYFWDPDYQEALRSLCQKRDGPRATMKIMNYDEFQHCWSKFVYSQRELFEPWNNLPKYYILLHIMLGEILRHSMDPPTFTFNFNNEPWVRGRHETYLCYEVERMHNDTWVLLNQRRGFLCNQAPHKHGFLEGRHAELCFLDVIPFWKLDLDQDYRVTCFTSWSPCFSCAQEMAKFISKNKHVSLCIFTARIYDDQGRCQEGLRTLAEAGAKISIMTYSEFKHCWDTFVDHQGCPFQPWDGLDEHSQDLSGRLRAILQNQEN

Structure (SMILES) | inhibition
O=[N+]([O-])c1ccccc1/C=N/n1c(COc2ccccc2)n[nH]c1=S | 34.8% (inactive)
N#Cc1c(Cl)nc(-c2cccnc2)nc1-c1ccccc1 | -2.3% (inactive)
O=C(NC(=S)Nc1ccc2oc(=O)ccc2c1)c1ccc(-c2cccc(Cl)c2Cl)o1 | -0.008% (inactive)
O=C(C1CC(=O)N(C2CCCCC2)C1)N1CCN(c2ccccc2)CC1 (stereo unspecified) | -5.67% (inactive)
COCCN1C(=O)C(=O)/C(=C(/O)c2ccc(S(=O)(=O)N3CCOCC3)cc2)C1c1ccc(OC)c(OC)c1 (stereo unspecified) | -5.33% (inactive)
COc1ccc(NC(=O)c2sc(N3CCOCC3)nc2-c2ccccc2)c(OC)c1 | -6.69% (inactive)
CCOc1ccc(NC(=O)c2ccc(NC(=O)COC(=O)c3ccc(NC(=O)CC#N)cc3)cc2)cc1 | 66.2% (active)
COC(=O)COc1ccc(C2NC(=O)NC(C)=C2C(=O)NCc2ccccc2)cc1OC (stereo unspecified) | -1.01% (inactive)
CN(C(=O)c1cccc(NC(=O)Cc2cccc([N+](=O)[O-])c2)c1)C1CCCCC1 | -1.19% (inactive)
CCC(=O)N(C)C(c1ccccc1Cl)c1nnnn1-c1c(C)cccc1C (stereo unspecified) | -7.17% (inactive)
Cc1nc(Cl)c(C#N)c2c1CCCC2 | -4.63% (inactive)
CC1(C)CC(=O)C2=C(C1)N=C1SCCC(=O)N1C2c1ccc(C(F)(F)F)cc1 (stereo unspecified) | -0.591% (inactive)
Cn1c2ccccc2c(=O)c2c(=O)n(Cc3ccco3)c(COc3ccccc3)nc21 | 52.8% (active)
CCCc1nc2c(c(=O)c3ccccc3n2C)c(=O)n1C1CCCCCC1 | 2.29% (inactive)
COC(=O)c1c(C)c(C)nc(N)c1C#N | -1.41% (inactive)
CCCCn1c(N)c(N(CCOC)C(=O)c2sc3ccccc3c2Cl)c(=O)[nH]c1=O | -7.98% (inactive)
S=c1[nH]nc(-c2cccs2)n1/N=C/c1cn(-c2ccccc2)nc1-c1ccc(Cl)cc1 | -2.77% (inactive)
COc1ccc(CNC(=O)C2CCN(C(=O)c3ccco3)CC2)cc1 | -11.5% (inactive)
CCC(C)(C)NC(=O)c1cc([N+](=O)[O-])ccc1N1CCCCC1 | -0.515% (inactive)
COc1c(C(C)C)oc2cc3oc(=O)ccc3cc12 | -10.3% (inactive)
O=C(CCn1c(=O)oc2ccccc21)Nc1ccon1 | -6.36% (inactive)
CC(C)c1ccc(NC(=O)COC(=O)c2ccc(CN3CCCC3=O)cc2)cc1 | -5.19% (inactive)
C/C=C(/C)C(=O)Nc1cccc(C2=NOC3(C2)C[C@@H](C(N)=O)N(C(=O)C2(C)CC2)C3)c1 (stereo partly specified) | -16% (inactive)
Cc1ccc(C)c(N2CCN(C(=O)CCc3nc(-c4cccc(C(F)(F)F)c4)no3)CC2)c1 | 2.36% (inactive)

Structure (SMILES) | inhibition
Cc1ccc(-n2c(-c3ccc(Cl)cc3)n[nH]c2=S)cc1 | 11.5% (inactive)
COc1ccc(OC)c(NC(=O)c2sc3nc(C)cc(C)c3c2N)c1 | -11% (inactive)
O=C(Nc1ccncc1)Nc1ccc(F)cc1 | -2.01% (inactive)
CC(=O)N1C(=O)/C(=C2\SC(=S)N(NC(=O)c3ccc(O)cc3)C2=O)c2ccccc21 | 1.88% (inactive)
COc1ccc(C2(C)ON(c3ccccc3C(F)(F)F)C2=O)cc1 (stereo unspecified) | -6.81% (inactive)
Cc1ccc(NCc2n[nH]c(=S)n2-c2ccccc2)cc1Cl | 10.6% (inactive)
Brc1ccc(C2CC(c3ccccc3)=Nc3ccccc3N2)cc1 (stereo unspecified) | -3.13% (inactive)
Cc1occc1-c1nnc(SCC(=O)NC2(C#N)CCCC2)n1C | -13.5% (inactive)
S=c1[nH]nc(NCCc2ccccc2)s1 | 43.1% (active)
Cc1nnc(SCC(=O)NNC(=O)c2ccc(Cl)cc2)n1CC1CCCO1 (stereo unspecified) | -0.693% (inactive)
COc1ccc(Cc2n[nH]c(=S)n2NC(=O)Nc2ccc(C)cc2)cc1 | 26.9% (inactive)
CCC(C)(C)NC(=O)C1c2ccccc2Oc2ccccc21 | -0.78% (inactive)
COc1ccc(/C=N/n2nnnc2N)cc1OC | -3.77% (inactive)
COc1ccc(OC)c(-n2c(-c3ccn[nH]3)n[nH]c2=S)c1 | 6.84% (inactive)
Cc1ccc(NC(=O)CN(C)C(=O)c2ccc(Cl)c(S(=O)(=O)NCc3ccco3)c2)cc1 | -5.2% (inactive)
S=c1[nH]ccn1-c1ccc(Cl)cc1 | 69.9% (active)
CCOc1ccc(Br)cc1S(=O)(=O)Nc1cccc(S(=O)(=O)N(CC)CC)c1 | -8.57% (inactive)
COc1ccc2[nH]c(C(=O)N3CCN(C)CC3)c(C)c2c1 | -7.04% (inactive)
Cn1cccc1C(=O)NC(=O)COC(=O)Cc1coc2ccc3ccccc3c12 | -8.11% (inactive)
Cc1nc([N+](=O)[O-])nn1C12CC3CC(CC(Br)(C3)C1)C2 | 59.1% (active)
O=c1cnnc(Nc2ccccc2)[nH]1 | -1.93% (inactive)
Nc1nonc1-n1nnc(C(=O)N/N=C/c2ccc(Cl)cc2)c1-c1ccc2c(c1)OCO2 | 1.23% (inactive)
CC(CN1CCCCC1)OC(=O)c1ccccc1Cl (stereo unspecified) | -6.81% (inactive)
S=c1[nH]nc(-c2ccncc2)n1/N=C/c1ccccc1Cl | 73.5% (active)

Structure (SMILES) | inhibition
CCCCCCCCn1c2c(c(=N)c3c1CCC3)CCCC2 | -6.25% (inactive)
O=C(Cc1ccccc1)NNC1CC(=O)N(c2ccc(Br)cc2)C1=O (stereo unspecified) | 4.82% (inactive)
CCc1ccc2nc3sc(C(=O)Nc4nnc(CC)s4)c(N)c3cc2c1 | -0.825% (inactive)
CN(C)c1ccc(C(CNC(=O)c2ccc(F)cc2)c2c[nH]c3ccccc23)cc1 (stereo unspecified) | -2.56% (inactive)
COc1ccc2[nH]c(=S)cc(C)c2c1 | 45.8% (active)
Cc1cccc(NC(=O)C2CCCN(C(=O)Nc3ccc(F)cc3)C2)c1C (stereo unspecified) | -9.22% (inactive)
CC(C)NC(=O)NC(=O)COC(=O)c1ccc(NC(=O)CC#N)cc1 | -1.25% (inactive)
Cc1cc(-c2n[nH]c(=S)n2-c2ccc(C)c(C)c2)no1 | 45.2% (active)
O=C(COC(=O)c1ncc(Cl)c(Cl)c1Cl)NC1CCS(=O)(=O)C1 (stereo unspecified) | -7.97% (inactive)
COc1cccc(OCc2nnc3n2N=C(c2ccccc2)C(CC(=O)O)S3)c1 (stereo unspecified) | -9.67% (inactive)
O=c1[nH]c(CN2CCN(S(=O)(=O)c3ccc4c(c3)OCCO4)CC2)nc2sc3c(c12)CCCC3 | -9.39% (inactive)
CC(C)(C)c1nnc(NC(=O)C2c3ccccc3Oc3ccccc32)s1 | 53.3% (active)
COc1ccc(CCNC(=O)CS(=O)(=O)Cc2nc(-c3ccc(C)cc3)oc2C)cc1OC | -6.41% (inactive)
COc1ccc(N2CC(C(=O)NCCS(=O)(=O)N3CCN(c4ccccc4)CC3)CC2=O)cc1 (stereo unspecified) | -3.81% (inactive)
O=c1[nH]c2ccccc2n2c(-c3ccccc3)nnc12 | 83.4% (active)
COCc1c(N)c(C)nc(Cl)c1C#N | 66.3% (active)
COc1ccc(N2C(=O)CC(SC(C)C)C2=O)cc1 (stereo unspecified) | -8.49% (inactive)
CC(=O)N1CC[n+]2c(-c3ccc([N+](=O)[O-])cc3)csc21 | 54.4% (active)
NC(=O)C1CCN(C(=O)c2ccc(F)c(S(=O)(=O)N3CCOCC3)c2)CC1 | -4.4% (inactive)
CCOC(=O)C(C)Sc1nnc(CSc2nc3nc(C)cc(C)n3n2)o1 (stereo unspecified) | -3.96% (inactive)
Cc1ccc(N2C(=O)CC(Sc3ncn[nH]3)C2=O)cc1 (stereo unspecified) | 28% (inactive)
O=C1CC(Sc2ncn[nH]2)C(=O)N1c1ccccc1 (stereo unspecified) | 41.6% (active)
Cc1n[nH]c(=S)n1/N=C/c1ccc(Br)o1 | 40.4% (active)
CCn1cc(C(=O)N2CC(C)CC(C)C2)c(=O)c2cc(S(=O)(=O)N3CCCC3)ccc21 (stereo unspecified) | -1.06% (inactive)

Structure (SMILES) | inhibition
S=c1[nH]nc(-c2cccs2)n1/N=C/c1cccs1 | 27.3% (inactive)
Cc1cc(C)n(C(=O)c2ccc(C)c(S(=O)(=O)N3CCOCC3)c2)n1 | 0.652% (inactive)
CCCn1c(NC(=O)C23CC4CC(CC(O)(C4)C2)C3)nc2ccccc21 | -2.56% (inactive)
CCOC(=O)C1CCN(S(=O)(=O)c2cc(F)ccc2OC)CC1 | -1.04% (inactive)
CCCc1nc2scc(-c3ccc(C)cc3)c2c(=O)n1N | -7.79% (inactive)
Cc1ccc(S(=O)(=O)N(C)CC(=O)NCCc2c[nH]c3ccccc23)cc1 | 49.6% (active)
COc1cc(C(=O)Nc2ncccc2C)ccc1OCC(=O)N1CCOCC1 | -6.99% (inactive)
CC(C)(C)n1nnnc1C(c1ccc2ncccc2c1)N1CCSCC1 (stereo unspecified) | 1.72% (inactive)
S=c1[nH]nc2c3c4c(sc3ncn12)CCCC4 | 50.1% (active)
COc1ccc(Cn2c(=O)sc3ccccc32)cc1OC | -9.67% (inactive)
CNS(=O)(=O)c1ccc(NC(=O)Nc2ccc3c(c2)OCO3)cc1 | -9.95% (inactive)
Nc1ccccc1SC(C[N+](=O)[O-])c1ccccc1 (stereo unspecified) | 75.7% (active)
CC1CCc2sc3nc(N4CCN(CCO)CC4)n4ncnc4c3c2C1 (stereo unspecified) | -8.25% (inactive)
COc1cccc(NC(=O)CSc2nnc(C3CCCCC3)n2N)c1 | -9.04% (inactive)
Cc1cccc(-n2c(N)c(C(=O)N3CCN(C)CC3)sc2=S)c1 | 62.1% (active)
Cc1cc(-c2n[nH]c(=S)n2/N=C/c2ccco2)n[nH]1 | 44.7% (active)
Cc1ccc(NC(=O)C2CCN(S(=O)(=O)c3ccc4c(c3)NC(=O)CO4)CC2)cc1C | -9.26% (inactive)
Cc1ncn(C23CC4CC(CC(O)(C4)C2)C3)n1 | -4.67% (inactive)
COc1cccc(C(=O)CC(=O)C(=O)Nc2ccc([N+](=O)[O-])cc2C)c1 | 51.3% (active)
CCOc1ccc(C(=O)Nc2ccc(S(=O)(=O)Nc3cc(C)on3)cc2)cc1 | -9.24% (inactive)
O=C(NCC1CCCCC1)c1cc(S(=O)(=O)N2CCCCC2)ccc1N1CCOCC1 | -1.87% (inactive)
O=c1[nH]n2c(-c3ccccc3)nc(O)c2c2ccccc12 | -3.66% (inactive)
CCc1cccc(NC(=O)C2CCCN(S(=O)(=O)c3ccc4[nH]c(=O)ccc4c3)C2)c1 (stereo unspecified) | -3.15% (inactive)
NC(=O)Cn1nc([N+](=O)[O-])nc1Oc1ccc(Br)cc1 | -11.7% (inactive)
